High-throughput results as filed in PubChem BioAssay.
CTSL1 counter: Fasciola hepatica cathepsin L1 inhibitors, primary screen, counter-screen for PFM18AAP inhibitor project, biochemical, QFRET, fluorogenic peptide substrate | 0.49% of 300,000 active | recombinant F. hepatica cathepsin L1, Z-Leu-Arg-MCA fluorescence | inhibition, % at 5.96 µM;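 active = inhibition above the mean of all tested compounds plus 3 SD, set per screening campaign, cut at about 17% in these data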;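 note: 0% = plate median of test compound wells and 100% = 1 µM Z-Phe-Ala-diazomethylketone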
pPAFAH FP inh: pPAFAH enzyme inhibitors, primary screen, biochemical, fluorescence polarization, human. recombinant pPAFAH, FP-rhodamine probe fluorescence polarization. Platelet-activating factor acetylhydrolase (Homo sapiens), Q13093. inhibition, % at 3.39 µM. 1.5% of 330,000 active. AID 463082, 2010;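 active = inhibition above the mean inhibition across the screen plus 3 SD, cut at about 25% in these data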;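 note: inhibitors block binding of the rhodamine activity-based probe so polarization drops; 0% = enzyme with DMSO and 100% = wells lacking pPAFAH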
PAFAH1B2 FP inh: PAFAH1B2 enzyme inhibitors, primary screen, biochemical, fluorescence polarization, human; Platelet-activating factor acetylhydrolase IB subunit alpha2 (Homo sapiens), P68402; recombinant PAFAH1B2, FP-rhodamine activity probe; inhibition, % at 3.39 µM; 1.2% of 340,000 active;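 active = inhibition above the mean of all tested compounds plus 3 SD, cut at about 24% in these data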;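 note: 0% = enzyme with DMSO and 100% = wells lacking PAFAH1B2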
Target sequence (P68402 whole entry, looked up): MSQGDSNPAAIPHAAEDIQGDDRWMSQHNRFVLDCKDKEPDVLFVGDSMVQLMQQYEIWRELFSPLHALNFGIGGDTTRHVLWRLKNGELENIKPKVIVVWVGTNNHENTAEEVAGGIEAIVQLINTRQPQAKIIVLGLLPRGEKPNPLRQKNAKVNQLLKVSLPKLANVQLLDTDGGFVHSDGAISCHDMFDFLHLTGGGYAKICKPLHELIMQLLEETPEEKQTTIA
PP5 primary: PP5 phosphatase inhibitors, primary screen, biochemical, fluorescence; Serine/threonine-protein phosphatase 5 (Homo sapiens), P53041; purified PP5c, OMFP substrate fluorescence; inhibition, % at 6.7 µM; 0.18% of 320,000 active;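 active = inhibition above the campaign's mean inhibition across all tested compounds plus 3 SD, cut at about 9.5% in these data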;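 note: 0% = DMSO only and 100% = 100 µM cantharidin control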
PAFAH2 FP inh: PAFAH2 enzyme inhibitors, primary screen, biochemical, fluorescence polarization, human; recombinant PAFAH2, FP-rhodamine activity probe; inhibition, % at 3.39 µM; 0.99% of 340,000 active; Platelet-activating factor acetylhydrolase 2, cytoplasmic (Homo sapiens), Q99487;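 active = inhibition above the mean over all tested compounds plus 3 SD, cut at about 30% in these data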;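 note: inhibitors block probe labeling of enzyme so polarization drops; 0% = enzyme with DMSO and 100% = wells lacking PAFAH2 protein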
PAFAH1B3 FP inh: PAFAH1B3 enzyme inhibitors, primary screen, biochemical, fluorescence polarization, human. recombinant PAFAH1B3, FP-rhodamine probe. inhibition, % at 3.39 µM. 0.28% of 340,000 active;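 active = inhibition above the screen-wide average of all tested compounds plus 3 SD, cut at about 25% in these data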;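 note: 0% = enzyme with DMSO only and 100% = wells lacking PAFAH1B3 protein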
Target sequence (Q15102 whole entry, looked up): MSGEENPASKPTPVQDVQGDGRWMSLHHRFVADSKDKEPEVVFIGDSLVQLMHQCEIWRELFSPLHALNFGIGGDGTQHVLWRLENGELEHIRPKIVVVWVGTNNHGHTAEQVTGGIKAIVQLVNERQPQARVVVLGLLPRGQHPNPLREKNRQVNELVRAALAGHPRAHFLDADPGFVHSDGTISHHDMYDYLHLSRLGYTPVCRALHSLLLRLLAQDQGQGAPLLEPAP
PAFAH2 FP conf: PAFAH2 enzyme inhibitors, confirmation, biochemical, fluorescence polarization, human; shares compounds with PAFAH2 FP inh; recombinant PAFAH2, FP-rhodamine activity probe; inhibition, % at 3.39 µM; 65% of 2,300 active; AID 493030, 2011;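 active = mean inhibition over three repeats above a set limit taken from the earlier primary screen, cut at about 30% in these data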;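 note: inhibitor blocks binding of rhodamine activity probe so polarization falls; 0% = enzyme with DMSO and 100% = wells lacking PAFAH2 protein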
An asterisk follows results filed as active; nt = no result given. Only some compounds are listed: those with a hit (about 3% of all), similar ones and a draw of the others.

SMILES	CTSL1 counter	pPAFAH FP inh	PAFAH1B2 FP inh	PP5 primary	PAFAH2 FP inh	PAFAH1B3 FP inh	PAFAH2 FP conf
Cc1ccc(-n2ncc3c2CCCC3NC(=O)CCCN2CCCC2=O)cc1C (configuration not stated)	-4.2	9.9	5.5	-0.2	4.2	1.9	nt
O=C(NC(=S)NNC(=O)c1ccccc1O)c1ccco1	4.3	9.1	7.6	0.1	52.9*	8.1	42.2*
O=C(/C=C/c1ccccc1Cl)NC1CCCCC1	0.7	-6.5	-1.7	-0.6	-4.9	1.6	nt
CC[C@]12c3[nH]c4ccc(Cl)cc4c3CCN1C(=O)[C@@H](CC(=O)NCCCn1ccnc1)C[C@@H]2C(=O)N1CCN(C(=O)c2ccco2)CC1	nt	6.1	-0.5	nt	1.5	6.4	nt
COc1cc(/C=C/C(=O)OCC(=O)Nc2ccc3c(c2)OCCO3)ccc1OCC#N	-2.0	-4.0	-2.3	-0.2	42.0*	4.3	51.1*
COc1cc2nc(CCc3ccccc3)oc(=O)c2cc1OC	-4.0	6.1	12.6	0.6	36.0*	3.3	21.6
O=C(NC1CCSc2ccccc21)c1cccc([N+](=O)[O-])c1 (configuration not stated)	1.5	3.7	-4.8	2.9	2.7	4.9	nt
CCC(C)C1Nc2ccc(C(=O)NCCc3ccc(OC)c(OC)c3)cc2NC1=O (configuration not stated)	7.2	1.3	0.9	0.7	-6.5	6.0	nt
O=C(COC(=O)c1cccs1)NC1CCCCC1	-7.0	11.5	5.3	2.2	76.0*	3.5	84.7*
CC(C)=CC(=O)OCC(=O)Nc1ccc(F)cc1Cl	4.1	7.1	0.1	-0.4	47.2*	8.0	41.1*
CN(C(=O)NC1CCCCC1)c1ccccc1	-0.8	1.2	4.8	0.4	-1.6	10.2	nt
COc1cc(/C=C/C(=O)OCC(=O)Nc2ccc(C)c(S(=O)(=O)N3CCCCC3)c2)ccc1O	-3.2	10.8	2.4	3.4	66.6*	5.2	73.3*
O=C(O)C(Cc1ccccc1)N1C(=O)/C(=C/C=C/c2ccco2)SC1=S (configuration not stated)	nt	nt	10.8	nt	59.9*	12.1	47.0*
CCS(=O)(=O)c1ncc(CO)n1CCc1ccccc1	-0.6	5.5	4.1	-1.8	3.5	10.0	nt
O=C(Nc1ccccc1C(=O)NCC1CCCO1)c1ccc(Cl)cc1 (configuration not stated)	3.6	2.9	-1.0	0.5	-2.6	-6.6	nt
O=C(COC(=O)c1cccc(-n2cnnn2)c1)Nc1c(Cl)cccc1C(F)(F)F	-2.1	-5.2	2.8	3.2	42.1*	-1.7	21.6
O=c1[nH]c2cc(C(F)(F)F)ccc2n1-c1cc(C(F)(F)F)ccc1O	3.2	12.8	2.0	-8.3	49.1*	-3.1	41.7*
COc1ccccc1C(=O)NC(=O)COC(=O)c1nc(Cl)ccc1Cl	-3.0	-0.7	0.2	0.3	1.4	-4.5	nt
O=C(COC(=O)c1ccccc1OC(F)F)Nc1ccc(N2CCCCC2)cc1	nt	22.5	3.0	0.1	41.7*	10.2	37.0*
CC[C@]1(C(=O)OC)[C@H]2C(=O)N(Cc3ccccc3)C(=O)[C@H]2[C@H]2CN(C)C(=NCc3ccccc3)N21	nt	2.0	3.5	nt	0.1	4.3	nt
CC(=O)N1CCN(S(=O)(=O)c2cccc(C(=O)NNC(=O)c3ccc(Br)cc3)c2)CC1	nt	nt	20.9	nt	24.9	20.1	nt
O=C(N/N=C/c1cccc(Cl)c1)C(c1ccncc1)N1CCOCC1 (configuration not stated)	-3.6	7.0	2.8	1.2	50.5*	1.9	40.7*
CCCOc1ccccc1/C=C(\C#N)C(=O)Nc1cccnc1	0.1	-1.5	6.7	-1.1	39.8*	-0.2	28.6
Cc1ccc(NC(=O)COC(=O)c2ccc(C)c(S(=O)(=O)N3CCOCC3)c2)cc1	nt	nt	5.0	nt	70.6*	7.7	70.7*
CC(C)c1ccc(O)c(NC(=S)NC(=O)c2ccc3c(c2)OCO3)c1	-0.5	7.2	6.1	7.6	30.3*	0.4	21.3
N#Cc1ccc(COC(=O)CC(NC(N)=O)c2ccc(Cl)cc2)cc1 (configuration not stated)	4.9	4.4	3.8	3.4	-4.8	1.7	nt
